Measured values published in PubChem BioAssay (NCI).
Several values for one entry are separate records, joined by “and”; a condition that tells them apart may be missing. Identical values can stand only once. This is part of a sample that, as a whole, favours compounds with a hit. Of some 83,000 tested, about 20% had one in any assay.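 Method: cells in 96-well plates; compound added at one concentration; 48 h incubation; percent growth measured; values under 10 scored active.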 Values without a mark were called inactive. Activity calls are given as the source filed them.

The molecules below were run on HL-60(TB) leukemia (assay: NCI-60 one-dose screen, 48 h (100 = growth as untreated, 0 = no growth, -100 = all killed)). Conditions: 10 µM unless noted.

With `COc1ccc(-c2csc(NC(=O)N3CCN(c4cc5c(cc4F)c(=O)c(C(=O)O)cn5C4CC4)CC3)n2)cc1` as the molecule, how does the growth read?
Its growth is -11.6% (active).

For `C=C(C)[C@@H]1CC[C@]2(C(=O)OC)CC[C@]3(C)[C@H](CC[C@@H]4[C@@]5(C)C/C(=C/c6ccc(OC)cc6)C(=O)C(C)(C)[C@@H]5CC[C@]43C)[C@@H]12`, which growth is on record?
The growth was 87.6%.

With `O=[N+]([O-])c1cccc(N=C(Nc2cccc([N+](=O)[O-])c2)c2ccccc2)c1` as the molecule, how does the growth read?
The growth was 102%.

With `C[C@@H](NC(=O)[C@@H](CC(=O)N1CCC(N2CCCCC2)CC1)N1C(=O)[C@@H](N2C(=O)OC[C@@H]2c2ccccc2)[C@H]1/C=C/c1cccc(Cl)c1)c1ccccc1` as the molecule, how does the growth read?
The growth was 66.3%.

Which growth does the source give for `O=C(NC1C(O)OC(CO)C(O)C1O)NS(=O)(=O)c1ccc(Cl)cc1` (centres undefined) here?
Its growth is 93.4%.

Which growth does the source give for `C[C@H]1[C@H]2[C@H]3CC[C@@H]4[C@@]5(C)C/C(=C/c6cccnc6)C(=O)C(C)(C)[C@@H]5CC[C@@]4(C)[C@]3(C)CC[C@]23CO[C@]1(C)[C@@H](C(=O)/C=C\c1cccnc1)C3` here?
The growth was 14.5%.

For `CCCC(C)OCC(=O)O` (centres undefined), which growth is on record?
The growth was 88.8%.

For `COc1ccc(/C(C)=C(\c2ccc(Cl)cc2)c2ccc(OCCN3CCCCC3)cc2)cc1F`, which growth is on record?
The growth was -14% (active).

Which growth does the source give for `COc1cc(NCCCCCN)c2ncccc2c1` here?
The growth was 83.2%.

`COc1c(B(O)O)cccc1-c1nc2ccc3[nH]ncc3c2c2c1CCC2` was tested. Which growth did it give?
The growth was 61.6%.

How did the growth turn out when `COC(=O)C(=C\c1ccc2c(c1)OCO2)/C(=C/c1ccc2c(c1)OCO2)C(=O)OC` was run?
Its growth is 112%.

Which growth does the source give for `CCCCCCCCCCCC(=O)C(CCCCCCCCCC)C(=O)Nc1ccccc1` (centres undefined) here?
The growth was 101%.

How did the growth turn out when `OB(O)c1ccccc1` was run?
Its growth is 98.1%.

How did the growth turn out when `COc1ccc2oc3c(C)c4c(c(C)c3c2c1)C(=O)N(Cc1ccccc1)C4=O` was run?
The growth was 96.2%.

Which growth does the source give for `Cc1ccc(-c2nc3nc(-c4ccc(F)cc4)nc(N4CCNCC4)c3o2)cc1` here?
The growth was -69.1% (active).

Which growth does the source give for `Cc1ccc(NC(=O)c2ccc(CN3CCN(C)CC3)cc2)cc1Nc1nccc(-c2cccnc2)n1` here?
The growth was 107% and 89.8%.

`CC1CCC(C(=O)O)N1` (centres undefined) was tested. Which growth did it give?
Its growth is 79.7%.

How did the growth turn out when `Cc1c(C(=O)OC(=NC2CCCCC2)NC2CCCCC2)sc2c1c(=O)nc1c(C#N)n[nH]n12` was run?
Its growth is 124%.

`Cn1nccc1Nc1nccc(-c2ccn([C@H](CO)c3ccc(Cl)c(F)c3)c(=O)c2)n1` was tested. Which growth did it give?
The growth was 57.1%.

Which growth does the source give for `O=C1c2ccccc2C(c2ccccc2)C1c1ccccc1` (centres undefined) here?
Its growth is 76.4%.

With `CCOC(=O)NC(N)=O` as the molecule, how does the growth read?
Its growth is 92.4%.

Which growth does the source give for `COc1cc(C2CC(C3C(=O)N(C)C(=O)N(C)C3=O)=NN2c2cc(Cl)cc(Cl)c2)cc(OC)c1OC` (centres undefined) here?
Its growth is 98.6%.

`CCCCc1ccc(Nc2ccc(Nc3ccc(CCCC)cc3S(=O)(=O)O)c3c2C(=O)c2ccccc2C3=O)c(S(=O)(=O)O)c1` was tested. Which growth did it give?
Its growth is 96%.

How did the growth turn out when `CSC1=NC(=Nc2c(C)cccc2C)C2(CCC(C(C)(C)C)CC2)N1c1ccc(Cl)cc1` (centres undefined) was run?
Its growth is 53.4%.
